Laboratory results from PubChem BioAssay AID493194 (Broad Institute, 2011).
Entries with a potency or affinity are not part of this list. Inconclusive results are not listed.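 The calls were made as follows: active = a valid curve of falling signal whose half-effect concentration is at most ten times the top tested dose; inconclusive = flat curve at 30 to 70% inhibition, or poor fit; inactive = signal rise, flat within 30%, or potency beyond limit.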

molecular target: Scavenger receptor class B member 1 (Mus musculus) (UniProt Q61009); test: inhibitors of SR-BI mediated HDL lipid uptake, dose response, ldlA[mSR-BI] cells, fluorescence, cherry pick (AID 493194); conditions: CHO ldlA[mSR-BI] DiI-HDL uptake fluorescence, 3 h; series mostly up to 35 µM; activity change, negative = inhibition: at the top concentration;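 also: CHO cells lacking LDL receptor and overexpressing mouse SR-BI; cellular uptake of fluorescently labeled HDL measured as cell fluorescence; 0% = median of neutral control wells and -100% = median of positive control wells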
Sequence (Q61009 whole entry, looked up): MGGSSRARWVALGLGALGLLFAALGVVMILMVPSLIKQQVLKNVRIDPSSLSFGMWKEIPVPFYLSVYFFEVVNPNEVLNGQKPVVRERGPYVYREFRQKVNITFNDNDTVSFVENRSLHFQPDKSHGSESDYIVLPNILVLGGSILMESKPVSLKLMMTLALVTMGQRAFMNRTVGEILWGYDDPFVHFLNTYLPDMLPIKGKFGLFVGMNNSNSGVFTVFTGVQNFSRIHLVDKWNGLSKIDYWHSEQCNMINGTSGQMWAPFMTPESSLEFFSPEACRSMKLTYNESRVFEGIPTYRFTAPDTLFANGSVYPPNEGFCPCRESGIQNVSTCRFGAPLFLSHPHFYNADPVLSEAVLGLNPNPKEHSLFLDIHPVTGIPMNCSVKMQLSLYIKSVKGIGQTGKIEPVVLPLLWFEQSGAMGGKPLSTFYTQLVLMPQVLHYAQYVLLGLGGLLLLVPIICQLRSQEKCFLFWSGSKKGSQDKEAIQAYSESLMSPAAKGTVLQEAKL

Activity change, negative = inhibition, inactive:
O=C(Nc1ccn(Cc2c(F)c(F)c(F)c(F)c2F)n1)c1ccc(COc2ccccc2Cl)cc1 57.4%, COC(=O)[C@@]1(Cc2ccc(F)cc2)[C@H]2c3cc(C(=O)N4CCCC4)n(CCCNc4ncc(C(F)(F)F)cc4Cl)c3C[C@H]2CN1C(=O)c1ccccc1 22.1%, Cc1cc(N(C)C(=O)c2ccc3c(c2)S(=O)(=O)c2cc(Cl)ccc2C3=O)c(C(F)(F)F)o1 -22.7%, COc1ccc(N2CC(C(=O)N3CCN(S(=O)(=O)c4ccc(F)c(F)c4)CC3)CC2=O)c(OC)c1 (stereo not given) 20.3%, CCOC(=O)Nc1cccc(NC(=O)c2cc(OC)cc(OC)c2)c1 -50.1%, CCOc1ccc(OCCSc2nc3ccccc3n2CC(=O)O)cc1 51.5%, COC(=O)c1ccc(C(=O)Nc2nc3cc(N)c(C)cc3s2)cc1 -23.6%, CCN(C(=O)COn1nnc2ccc(S(=O)(=O)N(C)C)cc21)C1CCS(=O)(=O)C1 (stereo not given) -1.5%, N#CCCN(C(=O)COC(=O)CCc1c[nH]c2ccccc12)c1ccc(F)cc1 -3%, CC(CCc1ccccc1)NC(=O)C1CCN(C(=O)c2sccc2-n2cccc2)CC1 (stereo not given) 44.4%, Cc1ccc(-c2cc(-c3ccc(C)cc3O)[nH]n2)cc1 -5.14%, CCOc1ccccc1CNC(=O)C1CCN(C(=O)c2sccc2-n2cccc2)CC1 -20.1%, Cc1ccc(CNC(=O)c2ccc(N3CCC4(CC3)CC(c3cccc(Br)c3)=NO4)c([N+](=O)[O-])c2)cc1 -0.849%, COc1cccc2c1cc1c(=O)n(CC(=O)N3CCN(c4cccc(C)c4C)CC3)nc(C)n12 26.3%, COc1ccc(N2CCN(C(=O)c3cc(=O)[nH]c4ccccc34)CC2)cc1 -23.9%
